Measurements published in PubChem BioAssay (Tox21).
Inconclusive results are not listed. Where a call stands in place of a potency, no number is given. Values without a mark were called inactive. Active and inactive are the calls of the source. Calls follow the shape of the dose curve; as a rule, active = well fitted cell-killing curve with a large enough effect in the repeat runs; inconclusive = weak or mixed curves, or effect the other way; inactive = flat fitted curve, though single readings scatter.

Key:
[1] = cAMP Responsive Elements (CRE) small molecule antagonists, cell-based qHTS assay: qHTS cell viability counter screen (AID 2060913); also: nearly all actives have a fitted effect of over 40% in size
In short: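 CRE-bla HEK293T cells were seeded in assay medium with 10% dialyzed FBS, incubated 18 hrs at 37 C, then exposed to compounds plus 0.25 uM final NKH477 for 3 hrs. Viability was read by CellTiter-Glo luminescence after 30 min, in the same wells.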

[2] = cAMP Responsive Elements (CRE) small molecule agonists, cell-based qHTS assay: qHTS cell viability counter screen (AID 2060914);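 also: viability read after 3 h of compound exposure; nearly all actives have a fitted effect of over 50% in size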
In short: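 Cytotoxicity counter screen multiplexed with the CRE-bla reporter assay in HEK 293T cells: 3 h compound exposure at 37 °C, followed by CellTiter-Glo luminescence measured in the same wells.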

SMILES	Potency [1]	Potency [2]	viability change, negative = cytotoxic [1]	activity change, negative = cytotoxicity [2]
CC1=C2[C@H]3OC(=O)[C@@H](C)[C@@H]3CC[C@@]2(C)C=CC1=O	inactive	inactive		
O=C(O)COc1ccc(Cl)cc1Cl	inactive	inactive		
COc1cc(Cl)c(OC)cc1Cl	inactive	inactive		
C=CCOCC1CO1 (stereo not drawn)	inactive	inactive		
BrCCCCBr	inactive	inactive		
O=C(CCN1CC1)OCC(CO)(COC(=O)CCN1CC1)COC(=O)CCN1CC1	inactive	inactive		
CCc1cccc(CC)c1N(COC)C(=O)CCl	inactive	inactive		
SCc1ccco1	inactive	inactive		
O=C(O)c1cccc(Cl)c1	inactive	inactive		
ClCc1ccccc1Cl	inactive	inactive		
C1CCC(C2CCCCC2)CC1	inactive	inactive		
N#Cc1cccc(C#N)c1	inactive	inactive		
O=C(CBr)Nc1ccc(Cl)cc1C(=O)c1ccccc1F	inactive	inactive		
O=[N+]([O-])C(Br)Br	inactive	inactive		
CCNP(=S)(OC)O/C(C)=C/C(=O)OC(C)C (stereo not drawn)	inactive	inactive		
Clc1ccc(C(Cl)(Cl)Cl)cc1Cl	inactive	inactive		
Cc1cc(C)c(C(=O)P(=O)(C(=O)c2c(C)cc(C)cc2C)c2ccccc2)c(C)c1	inactive	inactive		
O=C(CBr)OCc1ccccc1	inactive	inactive		
c1ccc(-c2cccc(-c3ccccc3)c2)cc1	inactive	inactive		
CC1CN1P(=O)(N1CC1C)N1CC1C (stereo not drawn)	inactive	inactive		

SMILES	Potency [1]	Potency [2]	viability change, negative = cytotoxic [1]	activity change, negative = cytotoxicity [2]
CCCCc1c(C)nc(NCC)[nH]c1=O	inactive	inactive		
O=C1CN=C(c2ccccc2)c2cc([N+](=O)[O-])ccc2N1	inactive	inactive		
CCCCOC(C)=O	inactive	inactive		
CCN(CC)C(=O)SCc1ccc(Cl)cc1	inactive	inactive		
O=[N+]([O-])c1cccc(O)c1	inactive	inactive		
COP(=O)(OC)OC=C(Cl)Cl	inactive	inactive		
Fc1ccc(Oc2ccnc3cc(Cl)cc(Cl)c23)cc1	inactive	inactive		
CC(C1CC1)C(O)(Cn1cncn1)c1ccc(Cl)cc1 (stereo not drawn)	inactive	inactive		
CCC(C)(C)c1cc(-n2nc3ccccc3n2)c(O)c(C(C)(C)CC)c1	inactive	inactive		
CCOC(=O)c1ccccc1C(=O)OCC	inactive	inactive		
Nc1ccc(Cc2ccc(N)cc2)cc1	inactive	inactive		
C=COC(C)=O	inactive	inactive		
COP(=S)(OC)Oc1ccc(Sc2ccc(OP(=S)(OC)OC)cc2)cc1	inactive	inactive		
Cc1cccc2sc3nncn3c12	inactive	inactive		
CN=C=O	inactive	inactive		
O=C(Cl)c1ccccc1F	inactive	inactive		
CCOP(=S)(OCC)Oc1cc(C)nc(N(CC)CC)n1	inactive	inactive		
CC(=O)Nc1cc([As](=O)(O)O)ccc1O	inactive	inactive		
Oc1cccc(Cl)c1Cl	inactive	inactive		
Clc1cccc(SC2CCNCC2)n1	inactive	inactive		

SMILES	Potency [1]	Potency [2]	viability change, negative = cytotoxic [1]	activity change, negative = cytotoxicity [2]
CC(=O)/C=C/c1ccccc1	inactive	inactive		
N#CCCC#N	inactive	inactive		
Cc1ccc2c(C)cccc2c1	inactive	inactive		
O=S(=O)(c1ccccc1)c1ccccc1	inactive	inactive		
CCCCCCCCP(=O)(O)O	inactive	inactive		
C#C[C@]1(O)CC[C@H]2[C@@H]3CCC4=CC(=O)CC[C@]4(C)[C@H]3CC[C@@]21C	inactive	inactive		
CNC(=O)/C=C(\C)OP(=O)(OC)OC	inactive	inactive		
c1ccc2c(c1)[nH]c1cnccc12	inactive	inactive		
CN[C@@H](C)[C@H](O)c1ccccc1	inactive	inactive		
CCNc1nc(Cl)nc(NC(C)C)n1	inactive	inactive		
CN(CCO)CCO	inactive	inactive		
C(=NC1CCCCC1)=NC1CCCCC1	inactive	inactive		
Cc1cc(Cl)ccc1O	inactive	inactive		
CC(=O)[O-].CC(=O)[O-].CC(=O)[O-].[Sb+3]			0.272% [at 3.27 µM]	-8.91% [at 3.27 µM]
CN1C2CCC(C)(C)C1CC(OC(=O)C(O)(c1cccs1)c1cccs1)C2 (stereo not drawn)	inactive	inactive		
O=[N+]([O-])c1cccc(CCl)c1	inactive	inactive		
CCCCSP(=O)(SCCCC)SCCCC	inactive	inactive		
CN(C)C(=O)Nc1cccc(OC(=O)NC(C)(C)C)c1	inactive	inactive		
O=C(O)C(F)(F)C(F)(F)C(F)(F)C(F)(F)C(F)(F)F	inactive	inactive		
